IL-1B inflam inh – inflammasome signaling inhibition, IL-1 beta readout; THP-1 LPS/ATP IL-1B secretion, AlphaLISA, 16 h; stronger effect = lower value; 360,000 tested, 4.7% active; activity change, % at 57.5 µM; AID 743279; in the data active means activity change below about -50%; inconclusive means mostly about -30% to -49%
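THP-1 cells pretreated 1 hr with compounds (up to 57.5 uM final), then stimulated with LPS (250 ng/mL final) plus ATP (1.25 mM final); secreted IL-1B measured by AlphaLISA after 16 hr, decreased signal indicating inhibition.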
DT40 TDP1 CPT – DT40-hTDP1 cell growth loss with CPT; chicken DT40 Tdp1-/-;hTDP1 cells + 20 nM CPT, ATP luminescence, 48 h; Potency, µM (titrated, usually from 46.2 µM), for inactives: at the highest dose activity change, negative = growth inhibition, most hits filed as inhibitors; 420,000 tested, 12% active; further: potency means the concentration at half of the fitted maximal effect; nearly all actives have a fitted effect of over 55% in size
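Cell growth measured by CellTiter-Glo luminescence after a minimum 48 h, 37 C compound exposure with 20 nM CPT in Tdp1-knockout DT40 cells stably expressing hTDP1, seeded 400/well; qHTS titration format.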
HT1080NT lethal – kills 2HG-producing HT-1080-NT fibrosarcoma cells. Potency, µM (top dose mostly 46.1 µM), for inactives: top-dose activity, negative = less viability, hits mostly cytotoxic. HT-1080-NT fibrosarcoma viability, CellTiter-Glo ATP luminescence, 48 h. 360,000 tested, 1.6% active;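 further: NT is the 2HG producing partner of a matched IDH1 knockdown line; potency means the concentration at half of the fitted maximal effect; 0% = DMSO-treated cells and -100% = media-only wells without cells; nearly all actives have a fitted effect of over 55% in size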
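Fibrosarcoma NT cells, 750 per well in 5% FBS RPMI, were exposed to compound for 48 hours. Viability: CellTiter-Glo luminescence.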
HT1080 IDH1KD tx – HT-1080 IDH1 knockdown cell toxicity (counter line); AID 686971; 360,000 tested, 2% active; HT-1080 IDH1 knockdown viability, ATP luminescence, 48 h; Potency, µM (top dose mostly 46.1 µM), without a hit: at the top dose activity, negative = toxicity, usual class: cytotoxic;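 further: potency means the concentration at half of the fitted maximal effect; 0% = DMSO wells and -100% = cell-free medium wells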
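After a 2 h attachment period, IDH1KD HT-1080 cells took pin-transferred compound for 48 h at 37 °C; ATP-based luminescence after 10 min room-temperature reagent incubation reported viability.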
12-LOX inh – blocks human arachidonate 12S-lipoxygenase. P18054. purified 12hLO, xylenol orange hydroperoxide absorbance. Potency, µM (doses to about 108 µM), for inactives: top-dose activity change, negative = inhibition, hits mostly inhibitors. 580,000 tested, 1.1% active. AID 1671190; further: potency means the concentration at half of the fitted maximal effect
Target sequence (P18054 whole entry, looked up): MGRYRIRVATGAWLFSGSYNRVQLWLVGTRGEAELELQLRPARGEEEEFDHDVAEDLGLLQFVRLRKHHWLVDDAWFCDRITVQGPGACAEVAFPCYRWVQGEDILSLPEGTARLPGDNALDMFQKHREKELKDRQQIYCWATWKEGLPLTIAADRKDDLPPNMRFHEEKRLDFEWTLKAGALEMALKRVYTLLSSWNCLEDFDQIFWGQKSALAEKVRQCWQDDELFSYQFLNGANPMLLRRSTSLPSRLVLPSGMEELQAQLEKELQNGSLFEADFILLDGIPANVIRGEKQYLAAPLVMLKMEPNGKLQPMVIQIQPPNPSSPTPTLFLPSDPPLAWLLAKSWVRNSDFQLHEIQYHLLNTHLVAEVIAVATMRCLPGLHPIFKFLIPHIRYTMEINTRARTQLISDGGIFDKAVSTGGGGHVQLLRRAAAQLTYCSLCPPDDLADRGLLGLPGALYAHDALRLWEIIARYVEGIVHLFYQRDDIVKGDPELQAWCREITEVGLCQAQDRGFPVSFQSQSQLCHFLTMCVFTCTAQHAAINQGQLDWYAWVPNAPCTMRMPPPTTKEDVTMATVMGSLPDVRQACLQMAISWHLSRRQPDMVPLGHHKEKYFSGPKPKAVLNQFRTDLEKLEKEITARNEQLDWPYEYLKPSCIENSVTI
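Hydroperoxide product was detected by ferrous iron/xylenol orange as the 573 to 405 nm absorbance ratio. Arachidonic acid at 40 uM (final) was turned over for 30 min at room temperature by 150 nM human 12hLO, pH 7.0 Hepes buffer, after 15 min compound preincubation.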
TDP1 cell noCPT – qHTS for Inhibitors of human tyrosyl-DNA phosphodiesterase 1 (TDP1): qHTS in cells in absence of CPT; DT40 Tdp1-/- hTDP1 cells, no CPT, ATP luminescence, 48 h; AID 686978, 2013; 420,000 tested, 15% active; Potency, µM (top dose mostly 46.2 µM), inactives show at the highest dose activity change, negative = growth inhibition, hits mostly inhibitors; further: potency means the concentration at half of the fitted maximal effect; nearly all actives have a fitted effect of over 55% in size
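Camptothecin absent (DMSO only). Human TDP1-complemented DT40 knockout cells, 400 cells/well, 37 °C for minimum 48 hr; ATP measured via CellTiter-Glo, 30 min dark incubation, luminescence.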
An asterisk follows results filed as active; [ ] = another dose, or the depositor's remark. The sample as a whole holds a higher share of hits than the screen did. Unless noted, the call rests on the fitted dose curve; in most records, active means well fitted curve in the direction sought with a large enough effect; inconclusive means small, poorly fitted or top-dose-only effect, or another doubt; inactive means no such curve, though single readings can be large; an effect the other way counts as inactive or inconclusive. Unless noted, on the % scale 0 is the no-effect control and ±100 the full control effect.

Screening CC1(COc2ccc3[nH]ccc3c2)COc2ccc(C(=O)N3CC(O)C3)cc2N1 (stereo unspecified) returned 12-LOX inh -8.4%[176 µM].
`Cc1ccc(NC(=O)C2CCN(S(C)(=O)=O)CC2)cc1Cl` gave IL-1B inflam inh -61.1*, DT40 TDP1 CPT -13.3%, HT1080NT lethal -15.3%, HT1080 IDH1KD tx -3.7%, 12-LOX inh 0.0% and TDP1 cell noCPT -4.4%.
For Cc1cc(Br)c(S(=O)(=O)NCc2ccncc2)cc1C the results were IL-1B inflam inh -1.0, DT40 TDP1 CPT 5.8µM*, HT1080NT lethal inconclusive, HT1080 IDH1KD tx inconclusive, 12-LOX inh 2.7% and TDP1 cell noCPT 7.31µM*.
Screening CC(C)C(NC(=O)CNC(=O)OC(C)(C)C)C(=O)NCc1ccc(Cl)cc1 (stereo unspecified) returned IL-1B inflam inh -10.9, DT40 TDP1 CPT 13.8%, HT1080NT lethal -9.0%, HT1080 IDH1KD tx 5.7%, 12-LOX inh -0.7% and TDP1 cell noCPT 10.1%.
Screening COc1cccc(NC(=O)c2cc[n+]([O-])cc2)c1 returned 12-LOX inh 0.0%.
For C[n+]1cccc(C2C(C#N)=C(N)Oc3c2ccc2ccccc32)c1 (stereo unspecified) the results were IL-1B inflam inh 41.2, DT40 TDP1 CPT inconclusive, HT1080NT lethal 11.6µM*, HT1080 IDH1KD tx 14.6µM*, 12-LOX inh -19.4% and TDP1 cell noCPT inconclusive.
For CCOc1ccc(NC(=O)Cc2nc(-c3ccccc3)oc2C)cc1OC the results were 12-LOX inh 34.0%.
For CC[n+]1ccc(/C=C/c2c[nH]c3ccccc23)cc1 the results were IL-1B inflam inh 0.0, DT40 TDP1 CPT 2.31µM*, HT1080NT lethal inconclusive, HT1080 IDH1KD tx -27.6%, 12-LOX inh inconclusive and TDP1 cell noCPT 2.06µM*.
For Cc1[nH]c2ccccc2c1C(=O)C(=O)N(C)C1CCS(=O)(=O)C1 (stereo unspecified) the results were 12-LOX inh 22.3%.
CC1(C)CC(=O)C2=C(C1)N(c1ccccc1)C(N)=C(C#N)C2c1ccccc1 (stereo unspecified) was read as IL-1B inflam inh -50.0*, DT40 TDP1 CPT -12.6%, HT1080NT lethal 4.6%, HT1080 IDH1KD tx 1.7%, 12-LOX inh 0.0% and TDP1 cell noCPT -28.8%.
`O=C(CN1CCC(n2nnc3cc(F)ccc32)CC1)NC1CC1` gave IL-1B inflam inh 2.1, DT40 TDP1 CPT 12.2%, HT1080NT lethal 8.5%, HT1080 IDH1KD tx 13.2%, 12-LOX inh 0.0% and TDP1 cell noCPT -2.7%.
Cc1cc(C)cc(NC(=O)c2cc3ccccc3oc2=O)c1 was read as 12-LOX inh 12.3%.
`O=C(c1cc(C2CC2)nn1-c1ccccc1)N1CCN(Cc2ccccc2F)CC1` gave IL-1B inflam inh inconclusive, DT40 TDP1 CPT 16.4µM*, HT1080NT lethal -10.0%, HT1080 IDH1KD tx -18.4%, 12-LOX inh 9.1% and TDP1 cell noCPT 23.1µM*.
